# Screening results (PubChem)
# A selection: hits, their analogues and other compounds. The true share with any hit is near 19%.
# HT1080 IDH1KD tx: kills HT-1080 cells with IDH1 knockdown. HT-1080 IDH1 knockdown viability, ATP luminescence, 48 h. Potency, µM (top dose mostly 46.1 µM), for the others: at the top dose activity, negative = toxicity, hits mostly cytotoxic. 360,000 tested, 2% active. AID 686971;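 note: 0% = DMSO wells and -100% = cell-free medium wells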
#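 After a 2 h attachment period, IDH1KD HT-1080 cells took pin-transferred compound for 48 h at 37 °C; ATP-based luminescence after 10 min room-temperature reagent incubation reported viability.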
# DT40 TDP1 CPT: DT40-hTDP1 cell growth loss with CPT; chicken DT40 Tdp1-/-;hTDP1 cells + 20 nM CPT, ATP luminescence, 48 h; Potency, µM (series often up to 46.2 µM), for the others: at the top dose activity change, negative = growth inhibition, hits mostly inhibitors; 420,000 tested, 12% active; AID 686979; note: nearly all actives have a fitted effect of over 55% in size
#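 Cell growth measured by CellTiter-Glo luminescence after a minimum 48 h, 37 C compound exposure with 20 nM CPT in Tdp1-knockout DT40 cells stably expressing hTDP1, seeded 400/well; qHTS titration format.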
# HT1080-NT tox: kills 2HG-producing HT-1080-NT fibrosarcoma cells | HT-1080-NT fibrosarcoma viability, CellTiter-Glo ATP luminescence, 48 h | Potency, µM (series often up to 46.1 µM), without a hit: at the top dose activity, negative = less viability, usual class: cytotoxic | 360,000 tested, 1.6% active;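 note: NT is the 2HG producing partner of a matched IDH1 knockdown line; 0% = DMSO-treated cells and -100% = media-only wells without cells; nearly all actives have a fitted effect of over 55% in size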
#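 HT-1080-NT; 750 cells/well; 5% FBS RPMI; 48 h compound, 37 degrees C; CellTiter-Glo luminescence; curve fitting and curve-class assignment.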
# DT40 TDP1 no CPT: qHTS for Inhibitors of human tyrosyl-DNA phosphodiesterase 1 (TDP1): qHTS in cells in absence of CPT | 420,000 tested, 15% active | AID 686978, 2013 | DT40 Tdp1-/- hTDP1 cells, no CPT, ATP luminescence, 48 h | Potency, µM (series often up to 46.2 µM), for the others: at the top dose activity change, negative = growth inhibition, hits mostly inhibitors; note: nearly all actives have a fitted effect of over 55% in size
#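 Stably hTDP1-transfected Tdp1-null chicken DT40 cells were treated with library compounds minus camptothecin and grown for at least 48 hr at 37 °C, after which cellular ATP was quantified by luminescence.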
# KB-3-1 tox: KB-3-1 parental cell cytotoxicity | 400,000 tested, 1.4% active | Potency, µM (top dose mostly 46.1 µM), most hits filed as cytotoxic | AID 1347075 | KB-3-1 viability, CellTiter-Glo ATP luminescence, 72 h; note: nearly all actives have a fitted effect of over 60% in size
#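 Parental KB-3-1 viability, qHTS format: 72 h compound exposure, 37 °C; CellTiter-Glo; media-only wells and DMSO plates as controls; concentration-effect fits on corrected data.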
# KB-V1 MDR tox: kills drug-selected multidrug resistant KB-V1 cells. KB-V1 MDR cells viability, CellTiter-Glo, 72 h. Potency, µM (highest dose often 46.1 µM), hits mostly cytotoxic. 400,000 tested, 3.4% active; note: nearly all actives have a fitted effect of over 60% in size
#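 Following 72 h at 37 degrees C with compound, KB-V1 cell viability was read by CellTiter-Glo luminescence, medium being phenol-red-free DMEM plus 10% FBS; concentration-response parameters came from normalized, curve-fitted qHTS data.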
# Active calls of the source: *; i = inactive; ? = inconclusive; · = no result given; [ ] = another dose, or the depositor's remark. Calls come from the whole dose curve; as a rule, active = well fitted curve in the direction sought with a large enough effect; inconclusive = small, poorly fitted or top-dose-only effect, or another doubt; inactive = no such curve, though single readings can be large; an effect the other way counts as inactive or inconclusive. Unless noted, % is set by controls: 0 for no effect and ±100 for the full control effect; potency is the fitted concentration of half-maximal effect.
SMILES,HT1080 IDH1KD tx,DT40 TDP1 CPT,HT1080-NT tox,DT40 TDP1 no CPT,KB-3-1 tox,KB-V1 MDR tox
CN(C)c1ccc(/C=N/NC(=O)Cn2nnc3ccccc32)cc1,16%,-7%,8%,-24%,i,i
O=c1[nH]cnc2sc3c(c12)CCC3,2%,-13%,20%,-29%,?,i
Cc1ccc(Cn2ccnc2SCC(=O)Nc2nnc(C)s2)cc1,·,-4%,·,-1%,i,i
COc1ccc(C(=O)NC2CCCc3ccccc32)cc1 (stereo not drawn),?,-17%,-2%,?,i,i
Cc1ccccc1C(=O)NC1(C(F)(F)F)C(=O)Nc2c1c(=O)[nH]c(=O)n2-c1ccc(F)cc1 (stereo not drawn),·,-20%,·,?,i,i
CC(=O)c1ccc(NC(=O)COc2ccc3c(c2)OCO3)cc1,-23%,2%,-2%,6%,i,i
Cc1cc2c(cc1C)-c1c(ssc1=Nc1ccc(S(N)(=O)=O)cc1)C(C)(C)N2,?,?,?,16µM*,i,i
Cn1cccc1C(=O)N1CCC2(CC1)CCN(c1cccc(-c3ccccc3)c1)CC2,·,16µM*,·,?,·,·
N#Cc1cc(C(=O)Cc2ccccc2)c[nH]1,5%,5%,-1%,-27%,?,?
C=C(C)CNC(=S)Nc1sc2c(c1C(=O)OCC)CC(C)(C)OC2,-5%,23µM*,-4%,16µM*,i,i
Cc1ccc(-n2nc(C)c3c(C(F)(F)F)cc(-c4cccnc4)nc32)cc1Cl,·,0%,·,1%,·,·
O=C(NCc1ccccc1)C1CCN(S(=O)(=O)c2ccc3c(c2)CCCN3C(=O)C2CCC2)CC1,·,16µM*,·,?,i,i
CC(C)OC(=O)c1c2c(n3ccccc13)C(=O)c1ccccc1C2=O,0%,15µM*,5%,13µM*,i,i
COCCNc1nc(NCCOc2ccccc2Cl)c2sc(-c3ccccc3)cc2n1,?,9.2µM*,?,13µM*,i,i
COc1ccc(-c2ccc(SCC(=O)NC3CCCC3)nn2)cc1OC,?,-9%,-10%,-19%,i,?
COc1ccc(-c2nnc(SCc3cc(C)cc(C)c3)o2)cc1,14%,?,22%,?,i,21µM*
COc1c(Cl)cccc1-c1cn2ccccc2n1,?,-6%,?,?,i,12µM*
C(=NN1CCCCCC1)c1ccc2c(c1)OCO2,9%,5%,2%,-9%,i,i
CC(=O)C1=C(O)C(=O)N(CCNCCO)C1c1ccccc1 (stereo not drawn),1%,-5%,-2%,-3%,i,i
O=C(OCCC12CC3CC(CC(C3)C1)C2)c1ccc(NCc2cc(O)ccc2O)cc1,7.3µM*,1.8µM*,6.5µM*,2.1µM*,15µM*,?
Cc1ccc(NS(=O)(=O)c2ccc(-c3cnc(C4CC4)o3)cc2)cc1N(C)C,·,1µM*,·,0.73µM*,i,i
Cc1cc(C)nc(N2CCN(c3ccc(F)cc3)CC2)n1,13%,-20%,14%,3%,i,i
Cc1cccc(S(=O)(=O)NC(=O)C2(C)CCN2C(=O)CC2CCCCC2)c1 (stereo not drawn),29%,1%,16%,11%,i,i
COc1ccc(CNC(=O)c2cc3c(C)nc4ccccc4c3o2)c(OC)c1,?,16µM*,-6%,13µM*,?,12µM*
COc1ccc(NS(=O)(=O)c2ccc3[nH]c4c(c3c2)CCCC4)cc1OC,·,13µM*,·,15µM*,·,·
SMILES,HT1080 IDH1KD tx,DT40 TDP1 CPT,HT1080-NT tox,DT40 TDP1 no CPT,KB-3-1 tox,KB-V1 MDR tox
CC1CCc2c(sc3nc(C4CC4)nc(N4CCN(C(=O)c5ccco5)CC4)c23)C1 (stereo not drawn),23µM*,?,?,?,?,?
C/C=C(\C)C(=O)NCCN1C2=NC[C@H](C)N2C[C@@H]1Cc1ccc(OC)cc1,11%,-20%,9%,-1%,i,i
Cc1ccc2c(c1)c1c(c(=O)n(-c3ccccc3)c(=O)n1CC(=O)c1ccc(F)cc1)n2C,·,2%,·,4%,i,i
Cc1ccc(-c2nc3c(Cl)cc(Cl)cc3c(=O)n2O)cc1,-13%,?,-14%,18µM*,i,i
COc1ccc(S(=O)(=O)Nc2cccc(Cl)c2)cc1OC,-1%,5%,3%,11%,i,i
COc1ccc2c(c1)c(CC(=O)Nc1cc(C)ccc1C)c(C)n2C(=O)c1ccc(Cl)cc1,-15%,?,3%,16µM*,i,i
OCC1(Cc2cccc(Cl)c2)CCCN(Cc2cnn(-c3ccccc3)c2)C1 (stereo not drawn),-15%,?,-2%,13µM*,i,i
NCCNS(=O)(=O)c1cccc2c(Cl)cccc12,·,27µM*,·,27µM*,·,·
OC(CNCc1ccc(Cl)cc1)(c1ccccc1)c1ccc(F)cc1 (stereo not drawn),?,?,?,23µM*,i,i
Cc1ccc2c(c1)c1c(c(=O)n(-c3cccc(Cl)c3)c(=O)n1CC(=O)NCC1CCCO1)n2C (stereo not drawn),·,-22%,·,-21%,i,i
COc1ccc(-c2cc(OC(=O)c3ccccc3Cl)c3c(C)oc(C)c3c(=O)c2)cc1OC,·,23µM*,·,?,i,i
COc1ccc(C2Nc3ccccc3C(=O)N2c2ccc(F)cc2)cc1CSc1ccccn1 (stereo not drawn),1%,?,-4%,-33%,i,i
COC(=O)c1ccccc1NC(=O)c1cc(-c2ccc(C)cc2)on1,-7%,-1%,-16%[9.24 µM],-29%,i,i
CCOc1ccc(OCCOCCNCCOC)cc1,0%,0%,1%,-5%,i,i
O=C(O)CCCC(=O)OCc1c(-c2ccccc2)ncc2ccccc12,2%,?,2%,-23%,i,i
COc1ccc2c(c1)c(CC(=O)NCc1cc([N+](=O)[O-])ccc1O)c(C)n2C(=O)c1ccc(Cl)cc1,-27%,-26%,?,?,?,?
O=C(CCCCn1c(=O)c2ccccc2n(Cc2ccc(Cl)cc2)c1=O)NCc1ccccc1Cl,·,15µM*,·,16µM*,i,?
